Experiment [1] can be described thus: qHTS assay to identify small molecule antagonists of the estrogen receptor alpha (ER-alpha) signaling pathway using the BG1 cell line in the presence of 0.1 nM 17-beta-estradiol - cell viability counter screen (AID 1259241). Further: nearly all actives have a fitted effect of over 40% in size. Further: potency means the concentration at half of the fitted maximal effect. The method in brief:
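VM7Luc4E2 cells (endogenous full-length ER-alpha, 4xERE-luciferase), cultured 5 days in charcoal-stripped serum, exposed to compounds with 0.1 nM 17beta-estradiol (final) for 22 hr at 37C. Viability read in same wells as live-cell protease fluorescence after 30 min.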
(Quantitative high-throughput screening tests each substance at several concentrations.)

Experiment [2] in a line: qHTS assay to identify small molecule antagonists of the androgen receptor (AR) signaling pathway using the MDA cell line in the presence of 0.5 nM R1881 - cell viability counter screen (AID 1259242). Further: nearly all actives have a fitted effect of over 45% in size. Further: potency means the concentration at half of the fitted maximal effect. In a few lines: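 Human breast carcinoma MDA-kb2 cells, cultured without CO2, receive compounds alongside 0.5 nM (final) R1881 agonist. After 16 hr at 37C, viability is taken as live-cell protease signal.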

Experiment [3] can be described thus: qHTS assay to identify small molecule HDAC inhibitors (AID 1259364). Further: potency means the concentration at half of the fitted maximal effect.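 Further: wild-type HCT-116 cells with endogenous class I/II HDAC activity; nearly all actives have a fitted effect of over 45% in size.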 In a few lines:
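After a 2 hr compound incubation (37C, 5% CO2), HCT-116 cells seeded at 1,500/well the day before received HDAC-Glo reagent; signal read as luminescence after 30 min at room temperature.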

A short description of experiment [4]: qHTS assay to identify small molecule HDAC inhibitors - cell viability counter screen (AID 1259365). Further: nearly all actives have a fitted effect of over 50% in size. Further: potency means the concentration at half of the fitted maximal effect. In a few lines: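 Wild-type HCT-116 cells, 1,500/well, cultured overnight, then compound-treated 2 h at 37 C. Viability measured as ATP luminescence with CellTiter-Glo after 30 min at room temperature.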
A short description of experiment [5]: qHTS assay to identify small molecule agonists of the sonic hedgehog signaling (Shh) pathway - cell viability counter screen (AID 1259366). Further: nearly all actives have a fitted effect of over 50% in size. Further: potency means the concentration at half of the fitted maximal effect. In a few lines:
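NIH/3T3-derived Gli1-Luc reporter cells, 2,000 per well, received compound after 4 h and were treated about 23 h at 37C. Viability measured in the same wells by CellTiter-Fluor fluorescence after 1 h.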

Experiment [6] is described as follows: qHTS assay to identify small molecule antagonists of the sonic hedgehog signaling (Shh) pathway - cell viability counter screen (AID 1259367). Further: nearly all actives have a fitted effect of over 55% in size. Further: potency means the concentration at half of the fitted maximal effect. The method in brief:
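Tox21 library chemicals were tested on a Gli1-Luc NIH/3T3 clone (2,000 cells/well) stimulated by conditioned medium; viability was quantified as fluorescence from CellTiter-Fluor reagent added at 23 hr.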

Experiment [7] can be described thus: qHTS assay to identify small molecule agonists of the sonic hedgehog signaling (Shh) pathway (AID 1259368; calls by dose curve;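 further: NIH/3T3-derived 3T3Gli1-Luc cells carrying a stable Gli1-driven firefly luciferase reporter; series mostly up to about 92 µM; nearly all actives have a fitted effect of over 15% in size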). The method in brief:
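Stable NIH/3T3 Gli1-Luc reporter clone; 24 hr cpd exposure after a 4 hr settling period; luminescence endpoint.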

Experiment [8] can be described thus: qHTS assay to identify small molecule antagonists of the sonic hedgehog signaling (Shh) pathway (AID 1259369; calls by dose curve; further: nearly all actives have a fitted effect of over 45% in size; further: potency means the concentration at half of the fitted maximal effect). The method in brief:
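Gli1 transcriptional reporter (firefly Luc) in NIH/3T3 background, conditioned-medium activated. 24hr exposure, luminescence endpoint.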

Experiment [9] in a line: qHTS assay to identify small molecule agonists of the androgen receptor (AR) signaling pathway in the presence of an antagonist - cell viability counter screen (AID 1259379). Further: nearly all actives have a fitted effect of over 25% in size. Further: potency means the concentration at half of the fitted maximal effect. The method in brief: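 Counter screen for cell viability run in parallel with the AR agonist-mode luciferase assay. MDA-kb2 cells were co-treated with nilutamide (3.0uM final) and compounds, then incubated 16 hr at 37C, and CellTiter-Fluor fluorescence was measured.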

A short description of experiment [10]: qHTS assay to identify small molecule agonists of the estrogen receptor beta (ER-beta) signaling pathway - cell viability counter screen (AID 1259380). Further: nearly all actives have a fitted effect of over 30% in size. Further: potency means the concentration at half of the fitted maximal effect. In a few lines:
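In this qHTS counter screen, HEK293T cells carrying an ER-beta/UAS beta-lactamase reporter, grown in 2% charcoal-stripped FBS, received compound for 16 hr; ATP-based CellTiter-Glo luminescence was then read after 30 min at room temperature.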

A short description of experiment [11]: qHTS assay to identify small molecule antagonists of the estrogen receptor beta (ER-beta) signaling pathway - cell viability counter screen (AID 1259382). Further: nearly all actives have a fitted effect of over 55% in size. Further: potency means the concentration at half of the fitted maximal effect. In a few lines:
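HEK293T ER-beta-UAS-bla, 2% charcoal-stripped FBS; compounds + 1nM E2 16 hr 37C; CellTiter-Glo luminescence, 30 min RT.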

Experiment [12] is described as follows: qHTS assay to identify small molecule agonists or antagonists of the thyroid stimulating hormone receptor (TSHR) signaling pathway - wild type cell line counter screen (AID 1259384; calls by dose curve; further: potency means the concentration at half of the fitted maximal effect). The method in brief: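 Wild-type Hek293 cells, 800/well, 18 h at 37C, then compound with Ro20-1724 for 30 min RT. cAMP by HTRF (cAMP-d2/anti-cAMP cryptate), 1 h RT, fluorescence read. 15 concentrations, triplicates.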

For experiment [13], the target named is Thyrotropin receptor (Homo sapiens) (UniProt P16473). As to the kind of experiment: qHTS assay to identify small molecule antagonists of the thyroid stimulating hormone receptor (TSHR) signaling pathway (AID 1259385; calls by dose curve; further: nearly all actives have a fitted effect of over 20% in size; further: potency means the concentration at half of the fitted maximal effect). In a few lines: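 TSHR-HEK293 cells (800/well) plated 18 h, then compounds with Ro20-1724 and TSH at 1.5 ng/mL final, 30 min at room temperature. cAMP quantified by HTRF (cAMP-d2/anti-cAMP-cryptate, 1 h); 15 concentrations in triplicate.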

The nature of experiment [14]: qHTS assay to identify small molecule agonists of the estrogen receptor alpha (ER-alpha) signaling pathway in the presence of an antagonist - cell viability counter screen (AID 1259386). Further: nearly all actives have a fitted effect of over 30% in size. Further: potency means the concentration at half of the fitted maximal effect. In a few lines:
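Steps: 5-day stripped-FBS culture; seed and incubate 24hr; add ICI-182,780 (10.0nM final); pin 15-point compound titration; incubate 22hr at 37C; add CellTiter-Fluor at 21hr; read fluorescence.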

The target in experiment [15] is Estrogen receptor (Homo sapiens) (UniProt P03372). The experiment can be described thus: qHTS assay to identify small molecule agonists of the estrogen receptor alpha (ER-alpha) signaling pathway in the presence of an antagonist (AID 1259383; calls by dose curve; further: top concentration of the series differs between compounds; nearly all actives have a fitted effect of over 15% in size). In a few lines: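 ER-alpha agonism measured under antagonist challenge: 10.0nM ICI-182,780 (final) plus compound, 15 concentrations, 22hr, VM7Luc4E2 ERE-luciferase cells. Read by luminescence.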

Experiment [16] has as its target Estrogen receptor beta (Homo sapiens) (UniProt Q92731). As to the kind of experiment: qHTS assay to identify small molecule agonists of the estrogen receptor beta (ER-beta) signaling pathway (AID 1259377; active means well fitted activation curve with a large enough effect in the signal ratio in the repeat runs, not every such curve was filed as active; the % refers to the signal ratio). The method in brief: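 ER-beta-UAS-bla HEK293T cells in medium with 2% charcoal-stripped FBS were exposed to compounds for 16 h at 37C. Beta-lactamase reporter activity was read as fluorescence after 2 h with LiveBLAzer B/G FRET substrate at room temperature.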

Experiment [17] shares this target. As to the kind of experiment: qHTS assay to identify small molecule antagonists of the estrogen receptor beta (ER-beta) signaling pathway (AID 1259378; active means well fitted inhibition curve with a large enough effect in the signal ratio in the repeat runs, not every such curve was filed as active; the % refers to the signal ratio). In a few lines:
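ER-beta-UAS-bla HEK293T cells in 2% charcoal-stripped FBS medium treated with compound plus 1nM final 17-beta-estradiol for 16 hr at 37C. Beta-lactamase reporter read by FRET substrate fluorescence after 2 hours at room temperature.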

In experiment [18] the target is Estrogen receptor (Homo sapiens) (UniProt P03372). As to the kind of experiment: qHTS assay to identify small molecule antagonists of the estrogen receptor alpha (ER-alpha) signaling pathway using the BG1 cell line in the presence of 0.1 nM 17-beta-estradiol (AID 1259244). Further: nearly all actives have a fitted effect of over 50% in size. The method in brief:
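Seeding of stripped-serum-adapted VM7Luc4E2 cells, 24 h attachment, compound transfer, then 0.1 nM final 17beta-estradiol; after 22 h incubation, ONE-Glo reagent and luminescence reading.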

Records with an inconclusive call do not appear. Activity calls are given as the source filed them. Unless noted, the call rests on the fitted dose curve; in most records, active means well fitted curve in the direction sought with a large enough effect in the repeat runs; inconclusive means weak or mixed curves; inactive means no such curve, though single readings can be large; an effect the other way counts as inactive or inconclusive.

Sequence of Estrogen receptor (Homo sapiens) (P03372 whole entry, looked up): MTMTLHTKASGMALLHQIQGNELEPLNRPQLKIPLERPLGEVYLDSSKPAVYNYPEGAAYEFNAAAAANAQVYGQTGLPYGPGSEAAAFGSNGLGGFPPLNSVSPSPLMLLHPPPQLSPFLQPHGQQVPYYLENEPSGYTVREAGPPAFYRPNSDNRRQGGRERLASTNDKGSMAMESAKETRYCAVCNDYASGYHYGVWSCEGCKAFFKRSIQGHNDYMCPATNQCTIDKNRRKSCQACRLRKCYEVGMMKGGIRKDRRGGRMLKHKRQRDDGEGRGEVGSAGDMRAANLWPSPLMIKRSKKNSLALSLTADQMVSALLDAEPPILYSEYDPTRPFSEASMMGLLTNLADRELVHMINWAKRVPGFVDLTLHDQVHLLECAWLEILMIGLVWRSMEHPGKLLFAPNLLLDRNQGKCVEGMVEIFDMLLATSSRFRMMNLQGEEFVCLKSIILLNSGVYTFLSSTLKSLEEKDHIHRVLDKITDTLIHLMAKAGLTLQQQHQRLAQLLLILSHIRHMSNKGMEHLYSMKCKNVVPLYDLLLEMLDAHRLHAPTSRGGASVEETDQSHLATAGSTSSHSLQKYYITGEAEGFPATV
Sequence of Estrogen receptor beta (Homo sapiens) (Q92731 whole entry, looked up): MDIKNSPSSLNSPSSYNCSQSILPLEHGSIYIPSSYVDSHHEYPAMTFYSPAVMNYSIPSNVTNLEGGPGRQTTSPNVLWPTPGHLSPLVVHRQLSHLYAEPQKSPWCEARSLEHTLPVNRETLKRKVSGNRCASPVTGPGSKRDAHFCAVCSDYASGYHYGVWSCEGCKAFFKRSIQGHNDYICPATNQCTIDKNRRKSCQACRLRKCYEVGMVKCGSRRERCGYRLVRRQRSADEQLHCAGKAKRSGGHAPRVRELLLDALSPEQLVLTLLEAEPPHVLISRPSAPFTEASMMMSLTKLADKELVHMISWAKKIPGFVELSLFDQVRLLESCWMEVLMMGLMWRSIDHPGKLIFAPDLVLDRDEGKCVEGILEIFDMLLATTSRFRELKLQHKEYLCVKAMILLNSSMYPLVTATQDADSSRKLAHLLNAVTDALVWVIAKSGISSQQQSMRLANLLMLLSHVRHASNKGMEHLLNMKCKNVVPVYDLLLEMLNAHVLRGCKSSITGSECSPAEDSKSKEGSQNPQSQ
Sequence of Thyrotropin receptor (Homo sapiens) (P16473 whole entry, looked up): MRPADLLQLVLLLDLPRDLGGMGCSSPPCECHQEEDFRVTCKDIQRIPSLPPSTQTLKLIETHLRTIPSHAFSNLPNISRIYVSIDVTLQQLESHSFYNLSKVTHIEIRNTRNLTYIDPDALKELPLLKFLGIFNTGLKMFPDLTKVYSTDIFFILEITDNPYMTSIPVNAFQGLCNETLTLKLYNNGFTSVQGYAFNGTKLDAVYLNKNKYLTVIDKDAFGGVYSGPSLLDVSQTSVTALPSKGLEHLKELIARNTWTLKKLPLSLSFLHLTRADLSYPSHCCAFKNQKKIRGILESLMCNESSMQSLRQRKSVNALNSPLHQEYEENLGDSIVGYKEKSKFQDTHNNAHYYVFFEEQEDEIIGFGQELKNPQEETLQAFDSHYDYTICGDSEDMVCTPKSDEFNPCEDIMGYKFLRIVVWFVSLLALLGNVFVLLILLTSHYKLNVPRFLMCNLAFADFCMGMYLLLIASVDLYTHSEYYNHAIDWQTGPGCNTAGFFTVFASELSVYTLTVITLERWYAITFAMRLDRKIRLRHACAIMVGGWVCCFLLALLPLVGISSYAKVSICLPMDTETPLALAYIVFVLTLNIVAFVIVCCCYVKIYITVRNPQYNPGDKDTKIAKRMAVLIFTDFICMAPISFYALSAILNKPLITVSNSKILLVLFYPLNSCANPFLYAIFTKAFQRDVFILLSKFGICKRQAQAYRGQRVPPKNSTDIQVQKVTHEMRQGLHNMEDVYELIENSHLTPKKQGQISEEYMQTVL

As for `CN=C=O`, the Potency result in [1], in [2], in experiment [3], in experiment [4], in [5] and in experiment [6] was “inactive” throughout. Moreover, the Potency result in experiment [7], in [8], in experiment [9], in experiment [10], in [11] and in [12] was “inactive” throughout. The Potency result in experiment [13] and in experiment [14] was “inactive” each time.

In the case of `CC(O)C(=O)[O][Hg][c]1ccccc1` (centres undefined), the Potency in experiment [1] is 12.2 µM (active); in experiment [2], 6.11 µM (active); in experiment [3], 4.33 µM (active); in [4], 4.33 µM (active); in [5], 0.969 µM (active); in [6], 1.22 µM (active). Further, the Potency was 0.0306 µM (active) in [8]; 6.86 µM (active) in experiment [9]; 4.86 µM (active) in experiment [10]; 4.33 µM (active) in [11]; 5.66 µM (active) in [12]; 54.5 µM (active) in [13]. Also, in experiment [14], the Potency is 12.2 µM (active). Besides, the Potency entry in experiment [7] and in [15] was “inactive” each time.

For `NC(=O)C(Cl)Cl`, the Potency entry in [1], in experiment [2], in experiment [3], in experiment [4], in experiment [5] and in experiment [6] was “inactive” throughout. The Potency entry in experiment [7], in [8], in [16], in [17], in [9] and in [10] was “inactive” each time. The Potency result in experiment [11] and in [14] was “inactive” each time.

On to `Clc1ccc(C(Cl)(Cl)Cl)cc1Cl`, for which the Potency entry in [1], in experiment [2], in [4], in experiment [5], in experiment [6] and in [7] was “inactive” in each case. Moreover, the Potency result in experiment [8], in experiment [16], in experiment [17], in experiment [10], in [11] and in [15] was “inactive” throughout. The Potency result in experiment [14] was “inactive”. Moreover, the Potency in experiment [3] was 15 µM (active).

In the case of `Brc1ccc(Oc2ccc(Br)cc2Br)c(Br)c1`, the Potency result in experiment [1], in [2], in experiment [18], in [4], in experiment [5] and in experiment [6] was “inactive” each time. Also, the Potency result in [7], in experiment [8], in experiment [16], in experiment [11], in [15] and in experiment [12] was “inactive” in each case. Further, the Potency result in experiment [14] was “inactive”. For the same compound, the Potency in experiment [13] is 61.2 µM (active).

On to `CCOP(=O)(OCC)Oc1cc(C)nc(C(C)C)n1`, for which the Potency result in experiment [1], in [2], in experiment [3], in experiment [4], in experiment [5] and in [6] was “inactive” throughout. In addition, the Potency result in experiment [7], in [8], in experiment [16], in experiment [17], in experiment [9] and in experiment [10] was “inactive” each time. Further, the Potency entry in experiment [11], in experiment [12], in experiment [13] and in [14] was “inactive” in each case.

On to `Nc1ccccc1-c1ccccc1`, for which the Potency result in experiment [1], in experiment [2], in experiment [18], in [5], in experiment [6] and in [7] was “inactive” in each case. Further, the Potency entry in experiment [8], in [16], in experiment [9], in experiment [11], in experiment [15] and in experiment [12] was “inactive” each time. For the same compound, the Potency entry in [13] and in experiment [14] was “inactive” each time. For the same compound, in experiment [10], the Potency is 48.3 µM (active).

On to `CNC(=O)/C=C(\C)OP(=O)(OC)OC`, for which the Potency entry in [1], in [2], in experiment [18], in [3], in experiment [5] and in experiment [6] was “inactive” throughout. Also, the Potency entry in experiment [8], in experiment [16], in [9], in [10], in experiment [11] and in experiment [15] was “inactive” throughout. Besides, the Potency result in [12], in experiment [13] and in experiment [14] was “inactive” in each case.

`ClC(Cl)C(Cl)(Cl)Cl`: the Potency entry in experiment [1], in experiment [2], in [3], in experiment [4], in experiment [5] and in [6] was “inactive” in each case. Besides, the Potency result in experiment [7], in experiment [8], in [16], in [17], in experiment [9] and in experiment [10] was “inactive” in each case. The Potency entry in [11], in experiment [15], in experiment [12], in experiment [13] and in experiment [14] was “inactive” each time.

The record behind these values is PubChem BioAssay (Tox21).
